# Measured values taken from PubChem BioAssay AID1159580 (chemical genetic matrix, 2015).
# Values joined by “and” are separate entries in the source; they are usually repeats but may differ in a detail not shown here. Equal values may be shown once. The whole screen tested about 5,500 compounds, of which about 2,000 (36%) were called active. Not shown: some 18% with an inconclusive outcome. No stated cut-off is given here; in the data, active means normalized growth mostly below about 0.91 (no sharp cut-off); inconclusive means no clear call, values can overlap the other calls; inactive means mostly above about 0.92. Some of the results follow. More than one record can exist for a structure, and the calls need not agree.
# Assay: chemical genetic growth profiling, strain panel (AID 1159580);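 further: tested at 20 µM; growth read once vehicle control cultures reached saturation at 30 °C; 1 = growth at the plate median or of vehicle wells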
# Settings: S. cerevisiae deletion strains, growth OD
smiles,measurement,setting,value
O=C(O)CCc1nc(-c2ccccc2)c(-c2ccccc2)o1,normalized growth,"locus YAL013W, strain DEP1, stronger effect = lower value",0.974 (inactive)
same,normalized growth,"locus YAL021C, strain ccr4, stronger effect = lower value",0.966 (inactive)
same,normalized growth,"locus YAL026C, strain drs2, stronger effect = lower value",0.929 (inactive)
same,normalized growth,"locus YAL030W, strain snc1, stronger effect = lower value",0.958 (inactive)
same,normalized growth,"locus YAL040C, strain CLN3, stronger effect = lower value",0.978 (inactive)
same,normalized growth,"locus YBL061C, strain skt5, stronger effect = lower value",0.965 (inactive)
same,normalized growth,"locus YBR009C, strain hhf1, stronger effect = lower value",0.964 (inactive)
same,normalized growth,"locus YBR023C, strain chs3, stronger effect = lower value",0.979 (inactive)
same,normalized growth,"locus YBR171W, strain sec66, stronger effect = lower value",0.949 (inactive)
same,normalized growth,"locus YBR229C, strain ROT2, stronger effect = lower value",0.929 (active)
same,normalized growth,"locus YBR231C, strain swc5, stronger effect = lower value",0.96 (inactive)
same,normalized growth,"locus YBR279W, strain paf1, stronger effect = lower value",0.975 (inactive)
same,normalized growth,"locus YCL011C, strain gbp2, stronger effect = lower value",0.943 (inactive)
same,normalized growth,"locus YCL016C, strain dcc1, stronger effect = lower value",0.954 (inactive)
same,normalized growth,"locus YCL061C, strain MRC1 (second series), stronger effect = lower value",0.996 (inactive)
same,normalized growth,"locus YCL061C, strain MRC1, stronger effect = lower value",0.92 (active)
same,normalized growth,"locus YCL069W, strain vba3, stronger effect = lower value",0.965 (inactive)
same,normalized growth,"locus YCR088W, strain abp1, stronger effect = lower value",0.962 (inactive)
same,normalized growth,"locus YDL005C, strain med2, stronger effect = lower value",0.959 (inactive)
same,normalized growth,"locus YDL040C, strain nat1, stronger effect = lower value",0.955 (inactive)
same,normalized growth,"locus YDL101C, strain DUN1, stronger effect = lower value",0.995 (inactive)
same,normalized growth,"locus YDR001C, strain nth1, stronger effect = lower value",0.925 (inactive)
same,normalized growth,"locus YDR069C, strain doa4, stronger effect = lower value",0.954 (inactive)
same,normalized growth,"locus YDR137W, strain rgp1, stronger effect = lower value",0.925 (inactive)
same,normalized growth,"locus YDR150W, strain NUM1, stronger effect = lower value",1 (inactive) and 1.04 (inactive)
same,normalized growth,"locus YDR159W, strain sac3, stronger effect = lower value",0.916 (inactive)
same,normalized growth,"locus YDR195W, strain ref2",0.969 (inactive)
same,normalized growth,"locus YDR297W, strain sur2, stronger effect = lower value",0.955 (inactive)
same,normalized growth,"locus YDR334W, strain swr1, stronger effect = lower value",0.948 (inactive)
same,normalized growth,"locus YDR335W, strain msn5, stronger effect = lower value",0.965 (inactive)
same,normalized growth,"locus YDR363W, strain ESC2, stronger effect = lower value",0.979 (inactive)
same,normalized growth,"locus YDR392W, strain spt3, stronger effect = lower value",0.831 (inactive)
same,normalized growth,"locus YEL003W, strain gim4, stronger effect = lower value",0.943 (inactive)
same,normalized growth,"locus YEL037C, strain rad23, stronger effect = lower value",0.968 (inactive)
same,normalized growth,"locus YEL061C, strain CIN8 (second series), stronger effect = lower value",0.941 (inactive)
same,normalized growth,"locus YEL061C, strain CIN8, stronger effect = lower value",1 (inactive)
same,normalized growth,"locus YER002W, strain NOP16, stronger effect = lower value",0.998 (inactive)
same,normalized growth,"locus YER015W, strain faa2, stronger effect = lower value",0.974 (inactive)
same,normalized growth,"locus YER016W, strain bim1, stronger effect = lower value",0.961 (inactive)
same,normalized growth,"locus YER111C, strain swi4, stronger effect = lower value",0.958 (inactive)
same,normalized growth,"locus YER155C, strain BEM2 (second series), stronger effect = lower value",0.958 (inactive)
same,normalized growth,"locus YFR010W, strain ubp6, stronger effect = lower value",0.958 (inactive)
same,normalized growth,"locus YGL167C, strain pmr1, stronger effect = lower value",0.961 (inactive)
same,normalized growth,"locus YGL173C, strain kem1, stronger effect = lower value",0.958 (inactive)
same,normalized growth,"locus YGL227W, strain vid30, stronger effect = lower value",0.957 (inactive)
same,normalized growth,"locus YGL240W, strain doc1, stronger effect = lower value",0.95 (inactive)
same,normalized growth,"locus YGL253W, strain hxk2, stronger effect = lower value",0.957 (inactive)
same,normalized growth,"locus YGR078C, strain PAC10, stronger effect = lower value",0.909 (active)
same,normalized growth,"locus YGR229C, strain SMI1, stronger effect = lower value",0.976 (inactive)
same,normalized growth,"locus YHR013C, strain ard1, stronger effect = lower value",0.938 (inactive)
same,normalized growth,"locus YHR027C, strain rpn1, stronger effect = lower value",0.971 (inactive)
same,normalized growth,"locus YHR030C, strain SLT2, stronger effect = lower value",0.935 (inactive) and 1.03 (inactive)
same,normalized growth,"locus YHR079C, strain IRE1, stronger effect = lower value",0.967 (inactive)
same,normalized growth,"locus YHR087W, strain rtc3, stronger effect = lower value",0.925 (inactive)
same,normalized growth,"locus YHR142W, strain chs7, stronger effect = lower value",0.963 (inactive)
same,normalized growth,"locus YJL092W, strain hpr5, stronger effect = lower value",0.949 (inactive)
same,normalized growth,"locus YJL095W, strain BCK1 (second series), stronger effect = lower value",0.959 (inactive)
same,normalized growth,"locus YJL095W, strain BCK1, stronger effect = lower value",0.901 (inactive)
same,normalized growth,"locus YJL115W, strain asf1, stronger effect = lower value",0.956 (inactive)
same,normalized growth,"locus YJL129C, strain trk1, stronger effect = lower value",0.926 (inactive)
same,normalized growth,"locus YJL154C, strain vps35, stronger effect = lower value",0.966 (inactive)
same,normalized growth,"locus YJL164C, strain tpk1, stronger effect = lower value",0.954 (inactive)
same,normalized growth,"locus YJL166W, strain qcr8, stronger effect = lower value",0.976 (inactive)
same,normalized growth,"locus YJR043C, strain POL32, stronger effect = lower value",0.959 (inactive)
same,normalized growth,"locus YJR066W, strain TOR1, stronger effect = lower value",0.884 (inactive)
same,normalized growth,"locus YJR075W, strain HOC1, stronger effect = lower value",0.888 (active)
same,normalized growth,"locus YKL160W, strain elf1, stronger effect = lower value",0.982 (inactive)
same,normalized growth,"locus YKL190W, strain CNB1, stronger effect = lower value",0.983 (inactive)
same,normalized growth,"locus YKR026C, strain gcn3, stronger effect = lower value",0.958 (inactive)
same,normalized growth,"locus YKR091W, strain srl3, stronger effect = lower value",0.957 (inactive)
same,normalized growth,"locus YLL001W, strain dnm1, stronger effect = lower value",0.973 (inactive)
same,normalized growth,"locus YLL026W, stronger effect = lower value",0.965 (inactive)
same,normalized growth,"locus YLL041C, strain sdh2, stronger effect = lower value",0.961 (inactive)
same,normalized growth,"locus YLR027C, strain aat2, stronger effect = lower value",0.966 (inactive)
same,normalized growth,"locus YLR039C, strain RIC1, stronger effect = lower value",0.994 (inactive)
same,normalized growth,"locus YLR058C, strain SHM2 (second series), stronger effect = lower value",0.929 (active)
same,normalized growth,"locus YLR085C, strain ARP6, stronger effect = lower value",0.92 (inactive)
same,normalized growth,"locus YLR113W, strain HOG1, stronger effect = lower value",0.787 (active)
same,normalized growth,"locus YLR221C, strain rsa3, stronger effect = lower value",0.935 (inactive)
same,normalized growth,"locus YLR258W, strain gsy2, stronger effect = lower value",0.955 (inactive)
same,normalized growth,"locus YLR262C, strain YPT6 (second series), stronger effect = lower value",0.951 (inactive)
same,normalized growth,"locus YLR262C, strain YPT6, stronger effect = lower value",1.02 (inactive)
same,normalized growth,"locus YLR320W, strain mms22, stronger effect = lower value",0.933 (inactive)
same,normalized growth,"locus YLR342W, strain FKS1, stronger effect = lower value",0.97 (inactive)
same,normalized growth,"locus YLR357W, strain rsc2, stronger effect = lower value",0.985 (inactive)
same,normalized growth,"locus YLR370C, strain arc18, stronger effect = lower value",0.961 (inactive)
same,normalized growth,"locus YLR384C, strain iki3, stronger effect = lower value",0.98 (inactive)
same,normalized growth,"locus YML094W, strain GIM5, stronger effect = lower value",1.02 (inactive)
same,normalized growth,"locus YML120C, strain ndi1, stronger effect = lower value",0.952 (inactive)
same,normalized growth,"locus YMR058W, strain fet3, stronger effect = lower value",0.956 (inactive)
same,normalized growth,"locus YMR125W, strain sto1, stronger effect = lower value",0.938 (inactive)
same,normalized growth,"locus YMR129W, stronger effect = lower value",0.943 (inactive)
same,normalized growth,"locus YMR205C, strain PFK2, stronger effect = lower value",0.954 (inactive)
same,normalized growth,"locus YMR219W, strain ESC1, stronger effect = lower value",0.944 (active)
same,normalized growth,"locus YMR231W, strain pep5, stronger effect = lower value",0.967 (inactive)
same,normalized growth,"locus YMR263W, strain SAP30, stronger effect = lower value",0.9 (active)
same,normalized growth,"locus YMR307W, strain GAS1, stronger effect = lower value",1 (inactive) and 0.949 (inactive)
same,normalized growth,"locus YNL071W, strain lat1, stronger effect = lower value",0.935 (inactive)
same,normalized growth,"locus YNL153C, strain GIM3, stronger effect = lower value",0.964 (inactive)
same,normalized growth,"locus YNL175C, strain NOP13, stronger effect = lower value",0.986 (inactive)
same,normalized growth,"locus YNL183C, strain NPR1, stronger effect = lower value",0.868 (inactive)
same,normalized growth,"locus YNL197C, strain WHI3, stronger effect = lower value",0.987 (inactive)
same,normalized growth,"locus YNL209W, strain ssb2, stronger effect = lower value",0.972 (inactive)
same,normalized growth,"locus YNL224C, strain SQS1, stronger effect = lower value",0.977 (inactive)
same,normalized growth,"locus YNL248C, strain rpa49, stronger effect = lower value",0.974 (inactive)
same,normalized growth,"locus YNL298W, strain CLA4 (second series), stronger effect = lower value",1 (inactive)
same,normalized growth,"locus YNL322C, strain KRE1 (second series), stronger effect = lower value",0.949 (inactive)
same,normalized growth,"locus YNL322C, strain KRE1, stronger effect = lower value",1 (inactive) and 0.926 (active)
same,normalized growth,"locus YNR030W, strain Alg12, stronger effect = lower value",1 (inactive)
same,normalized growth,"locus YNR049C, strain mso1, stronger effect = lower value",0.941 (inactive)
same,normalized growth,"locus YOR001W, strain rrp6, stronger effect = lower value",1 (inactive)
same,normalized growth,"locus YOR070C, strain gyp1, stronger effect = lower value",0.963 (inactive)
same,normalized growth,"locus YOR080W, strain dia2, stronger effect = lower value",0.957 (inactive)
same,normalized growth,"locus YOR083W, strain WHI5 (second series), stronger effect = lower value",1 (inactive)
same,normalized growth,"locus YOR083W, strain WHI5, stronger effect = lower value",0.982 (inactive)
same,normalized growth,"locus YOR106W, strain vam3, stronger effect = lower value",0.973 (inactive)
same,normalized growth,"locus YOR231W, strain MKK1, stronger effect = lower value",0.942 (inactive)
same,normalized growth,"locus YOR265W, strain rbl2, stronger effect = lower value",0.97 (inactive)
same,normalized growth,"locus YOR270C, strain vph1, stronger effect = lower value",0.952 (inactive)
same,normalized growth,"locus YOR290C, strain snf2, stronger effect = lower value",0.93 (inactive)
same,normalized growth,"locus YPL051W, strain arl3, stronger effect = lower value",0.98 (inactive)
same,normalized growth,"locus YPL055C, strain LGE1, stronger effect = lower value",0.996 (inactive)
same,normalized growth,"locus YPL078C, strain atp4, stronger effect = lower value",0.972 (inactive)
same,normalized growth,"locus YPL106C, strain sse1, stronger effect = lower value",0.869 (inactive)
same,normalized growth,"locus YPL240C, strain hsp82, stronger effect = lower value",0.963 (inactive)
same,normalized growth,"locus YPL241C, strain CIN2, stronger effect = lower value",1 (inactive) and 0.984 (inactive)
same,normalized growth,"locus YPL256C, strain CLN2, stronger effect = lower value",0.96 (inactive)
same,normalized growth,"locus YPR135W, strain CTF4, stronger effect = lower value",1.08 (inactive)
